High-throughput results deposited in PubChem by ICCB-Longwood Screening Facility, Harvard Medical School.
AID504770 – E. coli YBA685 growth inhibition, screen for V. cholerae RctB inhibitors. z-score (test concentration not listed). hit rate 0.27% among 130,000. AID 504770. E. coli YBA685 rctB-dependent plasmid, OD600 growth, 3 h; active compounds read low; in the data active = z-score below about -2, passing the limit was not always enough
MbtI inh – MbtI salicylate synthase inhibition; P9WFX0; inhibition, % (no concentration beside the values); purified MbtI enzyme, fluorescence intensity read-out; hit rate 0.89% among 100,000; AID 493033; in the data active = inhibition mostly above about 56%, no sharp cut-off; inactive = mostly below about 77%
Target sequence (P9WFX0 whole entry, looked up): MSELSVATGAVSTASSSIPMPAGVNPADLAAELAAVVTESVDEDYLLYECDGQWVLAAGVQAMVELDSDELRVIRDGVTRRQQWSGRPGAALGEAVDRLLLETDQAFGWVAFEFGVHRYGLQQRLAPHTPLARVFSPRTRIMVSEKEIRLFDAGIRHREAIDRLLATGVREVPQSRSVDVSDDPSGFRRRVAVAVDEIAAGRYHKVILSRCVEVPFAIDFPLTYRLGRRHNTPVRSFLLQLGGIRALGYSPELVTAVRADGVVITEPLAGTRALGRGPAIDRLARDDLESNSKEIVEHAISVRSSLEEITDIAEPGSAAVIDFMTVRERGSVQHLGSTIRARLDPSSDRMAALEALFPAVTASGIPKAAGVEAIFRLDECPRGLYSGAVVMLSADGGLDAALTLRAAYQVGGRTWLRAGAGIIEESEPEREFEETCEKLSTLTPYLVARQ
Mtb MenB inh – inhibitors of Mycobacterium tuberculosis MenB enzyme. MenB enzyme assay, absorbance read-out. hit rate 0.43% among 100,000. P9WNP5. inhibition, % (no concentration beside the values); in the data active = inhibition above about 21%, passing the limit was not always enough
PV pol inh – poliovirus RNA polymerase inhibition. P03300. poliovirus polymerase elongation, fluorescence polarization; active compounds read low. hit rate 0.66% among 150,000. % elongation, % (compound at 16.7 µg/mL); in the data active = % elongation below about 90%
Of the large screens only hits and unclear results are named; the others gave an inactive call; ! = not confirmed by another sample. Only some compounds are listed: those with a hit (about 1.4% of all), similar ones and a draw of the others.

COc1ccc(C2OCC(CN3CCCCC3)O2)cc1 (stereo not drawn)	none
O=c1[nH]cc(NCCO)c(=O)[nH]1	none (no result: Mtb MenB inh, PV pol inh)
CN(C)c1nc(-c2ccccc2)[n+](C)s1	AID504770 -4!
O=C1C=CC(=O)c2c(Cl)ccc(Cl)c21	AID504770 -2
CCCNC(=O)c1ccc(CS(=O)(=O)c2ccccc2C)o1	none
CCn1c2ccccc2c2n[nH]c(=S)nc21	none
CC(C)Cc1nn2c(=O)cc(COC(=O)c3ccc4c(c3)OCO4)nc2s1	PV pol inh 73 (no result: AID504770, MbtI inh, Mtb MenB inh)
CC(=O)c1ccc(N2CCN(C(=O)Nc3cn(CC(C)C)c(=O)c4ccccc34)CC2)cc1	PV pol inh 76 (no result: AID504770, MbtI inh, Mtb MenB inh)
CSc1nc(-c2ccco2)nn1S(C)(=O)=O	MbtI inh 84
CCOc1ccc2c(c1)sc(=N)n2Cc1ccc(Cl)cc1	none (no result: Mtb MenB inh)
CCSc1nc2c(c(=O)[nH]c(=O)n2C)n1CC	MbtI inh 98
N#Cc1ccc(CSc2nnc(-c3cccs3)n2CC2CCCO2)cc1 (stereo not drawn)	AID504770 -2.5
N#CSC12CN3CN(CN(C3)C1)C2	Mtb MenB inh 33
N#Cc1ccccc1S(=O)(=O)N1CCN(Cn2c(Cc3ccccc3)nc3ccccc32)CC1	none
S=C(c1ccc(Br)cc1)N1CCCC1	none (no result: MbtI inh)
CCOC(=O)c1c(-c2cccs2)csc1NC(=O)COC(=O)c1cc2c(s1)CCC2	none
Cc1ccc2cccc(I)c2n1	AID504770 -2.5
N#Cc1ccccc1Sc1ccccc1C(=O)NN1C(=O)NC2(CCCCC2)C1=O	none
O=C(OCc1ccc(F)cc1)c1ccccc1F	none (no result: Mtb MenB inh)
Cc1ccc(Cl)cc1NC(=O)C1=NCCN1	PV pol inh 73.0
O=C(Nc1cccc(Cl)c1)c1c(NC(=O)C(F)(F)F)sc2c1CCCC2	PV pol inh 79.0 (no result: AID504770, MbtI inh, Mtb MenB inh)
N#CC(C#N)=C1C=C(c2ccc3c(c2)OCCO3)Oc2ccccc21	none
O=C1CSC(=Nc2cccc3ccccc23)N1	none
O=c1c(=NO)c(=O)c2ccccc12	PV pol inh 32
COc1cccc(OC)c1C(=O)ON=C1C=CC(=O)C=C1	MbtI inh 83
Cc1ccc(C(=O)c2sc(Nc3ccc(F)cc3)c(C#N)c2N)cc1	PV pol inh 77.0 (no result: AID504770, MbtI inh, Mtb MenB inh)
O=C(c1ccc2c(c1)OCCO2)n1cccn1	none
Cc1ccc(-n2c(N)c(C(N)=O)sc2=S)cc1C	MbtI inh 94
Cc1ccc2nc(C)cc(C(=O)O)c2c1	Mtb MenB inh 33
CCOC(=O)c1ccc(-n2sc3ccccc3c2=O)cc1	none
CC1CCN(C(=O)c2ccc(Br)cc2)CC1	Mtb MenB inh 35.8
Cc1ccc(-n2nc(C(=O)NC(C)CCc3ccccc3)c3c4ccccc4n(C)c3c2=O)cc1 (stereo not drawn)	AID504770 -2.8
C=CCn1c(=S)[nH]c2ccccc2c1=O	Mtb MenB inh 31!
Fc1ccccc1Cn1c(C2CC2)nc2ccccc21	none
Cc1nn(-c2ccccc2)c2c1N(CCCC(=O)NC1CCCCC1)C(=O)CS2	none
CN(C)S(=O)(=O)c1cccc(C(=O)NC2CCCCCC2)c1	none
CCOc1ccccc1NC(=O)c1ccc(Br)cc1F	none (no result: MbtI inh, Mtb MenB inh, PV pol inh)
O=c1[nH]c(=S)n(-c2cccc(Cl)c2)c2c1CN(C1CCCC1)CN2	Mtb MenB inh 52
O=C(O)c1cc2c(cn1)[nH]c1ccccc12	AID504770 -3.5
CCC(C(=O)NC1CCCC1)N(C(=O)Cn1nnc(-c2ccc(C)cc2)n1)c1ccc2c(c1)OCCO2 (stereo not drawn)	Mtb MenB inh 33
O=C1NC(=O)N(CCc2ccc(F)cc2)C(=O)/C1=C\c1ccc(O)c(O)c1	MbtI inh 51.0
O=c1sc2c(n1-c1ccccc1)SCC1COc3ccccc3C21 (stereo not drawn)	none
COC(=O)c1nn(-c2ccccc2)c(=O)c2c(N)sc(C)c12	MbtI inh 75.9, PV pol inh 73.0
CCN(CC)c1ccc(/C=C(/C#N)C(=O)NC(C)C)o1	AID504770 -3.4
CC(C)C(NS(=O)(=O)c1ccc2c(c1)OCCO2)C(=O)OCc1nc2ccsc2c(=O)[nH]1 (stereo not drawn)	none
C=Cc1ccc2c(ccn2C(C)=O)c1	none
O=C1c2ccccc2C(=O)N1c1nccc(Br)c1Br	none (no result: MbtI inh)
O=C(O)Cn1c2ccccc2c2n[nH]c(=S)nc21	MbtI inh 90
CCOc1ccc(OCCCCN(C)C)cc1	none
Cc1ccc(/C=C/C2=Cc3c(sc(N)c3C#N)C(C)(C)C2)o1	MbtI inh 89
CCC(=O)N1c2ccc(S(=O)(=O)NC3CCCCC3C)cc2CC1C (stereo not drawn)	none
O=c1cc(-c2ccccc2)oc2ccccc12	none (no result: MbtI inh, Mtb MenB inh, PV pol inh)
COc1ccc(CNC(=O)Nc2cn(CC(C)C)c(=O)c3ccccc23)cc1	PV pol inh 60 (no result: AID504770, MbtI inh, Mtb MenB inh)
O=C(O)c1ccc(Br)c(C(=O)O)c1	none (no result: MbtI inh)
CC1(C)CC(=O)C=C(Nc2ccccc2F)C1	AID504770 -2.55
Cn1c(COc2ccccc2)n[nH]c1=S	MbtI inh 65!
CSc1ncc(C(=O)N2CCN(Cc3ccccc3)CC2)c(-c2ccccc2)n1	none
CCn1c(N)c(C(=O)NC)sc1=S	MbtI inh 86.7
COC(=O)c1c(NC(=O)COc2ccc(C(C)C)cc2)sc2c1CCCC2	none (no result: AID504770, MbtI inh, Mtb MenB inh)
CC(=O)Nc1sc2c(c1-c1nsc(=O)o1)CCCC2	PV pol inh 82 (no result: MbtI inh)
C/C(=N\NC(=Nc1ccccc1)c1ccccn1)c1ccccn1	MbtI inh 65
Brc1csc(CNCCc2ccco2)c1	PV pol inh 86
O=C1CCC(=O)N1CN1CCOCC1	none
NCCN1CCCC1=O	Mtb MenB inh 28
CCC(C)(C)C(=O)Nc1nnc(COC)s1	Mtb MenB inh 33
COc1cc(/C=N/NC(N)=O)cc2sc(=O)oc12	MbtI inh 81
CN(C)c1ccc(C2=CC=CC(=C3C=CC(=[N+](C)C)C=C3)O2)cc1	MbtI inh 84.2
CC(C)CCNC(=O)C1=CC=CN2CCS(=O)(=O)N=C12	none
Cc1ccc(CNc2n[nH]c(=S)s2)cc1	none (no result: MbtI inh, Mtb MenB inh, PV pol inh)
CC1Cc2ccccc2N1C(=O)CSC1=C(C#N)C(c2ccccc2F)CC(=O)N1 (stereo not drawn)	none (no result: MbtI inh, Mtb MenB inh, PV pol inh)
COC(=O)c1ccc(C(=O)OC)c2c(C(=O)OC)ccc(C(=O)OC)c12	none (no result: MbtI inh)
O=C(CSc1ccc2c(c1)OCCO2)Nc1ccccc1	none
O=C(Cc1coc2cc(O)ccc12)OCc1ccccc1C(F)(F)F	none
